# In the library only some 11% were active in any assay of this set; here they are far more common.
# G9a block: qHTS Assay for Inhibitors of Histone Lysine Methyltransferase G9a; Histone-lysine N-methyltransferase EHMT2 (Homo sapiens), Q96KQ7; G9a H3K9 monomethylation, AlphaScreen, 2 h; Potency, µM (series often up to 102 µM), for inactives: at the top dose activity, negative = inhibition, usual class: inhibitors; hit rate 8.8% among 350,000; AID 504332, 2011; further: potency means the concentration at half of the fitted maximal effect; on the % scale 0 is the no-effect control and ±100 the full control effect; nearly all actives have a fitted effect of over 75% in size
# Target sequence (Q96KQ7 913-1193 limits assumed): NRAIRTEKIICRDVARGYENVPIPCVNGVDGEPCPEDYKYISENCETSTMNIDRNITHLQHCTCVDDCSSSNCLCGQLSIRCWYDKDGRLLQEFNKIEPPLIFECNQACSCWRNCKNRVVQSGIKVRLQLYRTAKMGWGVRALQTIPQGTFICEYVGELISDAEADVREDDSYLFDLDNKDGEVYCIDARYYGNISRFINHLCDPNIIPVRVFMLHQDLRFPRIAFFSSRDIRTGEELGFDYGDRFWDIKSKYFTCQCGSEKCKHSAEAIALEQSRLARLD
#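 Compounds were preincubated with 20 nM G9a for 15 min, after which biotinylated H3K9 peptide (500 nM) and SAM (20 uM) started a 2 h room-temperature reaction. Monomethylated product was quantified by antibody-based AlphaScreen chemiluminescence.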
# HP1b binding inh: HTS for Inhibitors of HP1-beta Chromodomain Interactions with Methylated Histone Tails; Potency, µM (top dose mostly 114 µM), inactives show top-dose activity change, negative = inhibition, usual class: inhibitors; AID 540317, 2011; hit rate 0.56% among 390,000; AlphaScreen HP1-beta / biotin-H3K9me3 peptide binding; Chromobox protein homolog 1 (Homo sapiens), P83916; further: potency means the concentration at half of the fitted maximal effect; nearly all actives have a fitted effect of over 70% in size
#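 AlphaScreen: HP1-beta (50 nM) preformed 30 min with biotin-H3(1-18)K9me3 peptide (50 nM) in PBS pH 7.4, 0.01% Tween-20. Compound added for 30 min at RT, then streptavidin donor/nickel chelate acceptor beads (10 ug/mL) for 30 min.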
# JMJD2A Tudor inh: qHTS Assay for Inhibitors of JMJD2A-Tudor Domain. Lysine-specific demethylase 4A (Homo sapiens), O75164. AlphaScreen JMJD2A-Tudor / H3K4me3 peptide binding. Potency, µM (top dose mostly 114 µM), for the others: at the top dose activity change, negative = inhibition, actives largely listed as inhibitors. hit rate 4.4% among 390,000. AID 504339, 2011; further: potency means the concentration at half of the fitted maximal effect; on the % scale 0 is the no-effect control and ±100 the full control effect; nearly all actives have a fitted effect of over 50% in size
# L3MBTL1 inh: qHTS Assay for the Inhibitors of L3MBTL1; Potency, µM (series often up to 57.1 µM), for inactives: at the top dose activity, negative = inhibition, usual class: inhibitors; hit rate 0.66% among 230,000; AlphaScreen L3MBTL1–H3K9me1 peptide binding; further: potency means the concentration at half of the fitted maximal effect; on the % scale 0 is the no-effect control and ±100 the full control effect; nearly all actives have a fitted effect of over 60% in size
#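 AlphaScreen proximity signal between nickel-chelate acceptor and streptavidin donor beads (final 10 ug/mL) reports binding of 50 nM L3MBTL1 to 75 nM biotin-H3 K9me1 peptide; complex incubated with compounds 30 min at room temperature; cefsulodin titration as control.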
# BAZ2B inh: qHTS Assay for Inhibitors of BAZ2B. Bromodomain adjacent to zinc finger domain protein 2B (Homo sapiens), Q9UIF8. AlphaScreen BAZ2B-H3K14Ac peptide displacement. Potency, µM (series often up to 114 µM), inactives show top-dose activity change, negative = inhibition, most hits filed as inhibitors. hit rate 4.4% among 360,000; further: potency means the concentration at half of the fitted maximal effect; on the % scale 0 is the no-effect control and ±100 the full control effect; nearly all actives have a fitted effect of over 60% in size
#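 AlphaScreen luminescence quantifies BAZ2B engagement of H3K14Ac peptide; the protein and biotinylated peptide are both at 50 nM final, buffer PBS pH 7.4 with 0.01% Tween-20, all steps at room temperature.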
# PI5P4K alpha inh: qHTS for Inhibitors of phosphatidylinositol 5-phosphate 4-kinase (PI5P4K); Phosphatidylinositol 5-phosphate 4-kinase type-2 alpha (Homo sapiens), P48426; PI5P4Kalpha enzyme, ADP-Glo luminescence, 60 min; active compounds read low; max response, %; hit rate 1.2% among 330,000; active means max response of -50% or lower; inconclusive means between -30% and -50%; inactive means -30% or higher; further: value at the top dose of about 77 µM; on the % scale 0 is the no-effect control and ±100 the full control effect
# Target sequence (P48426 whole entry, looked up): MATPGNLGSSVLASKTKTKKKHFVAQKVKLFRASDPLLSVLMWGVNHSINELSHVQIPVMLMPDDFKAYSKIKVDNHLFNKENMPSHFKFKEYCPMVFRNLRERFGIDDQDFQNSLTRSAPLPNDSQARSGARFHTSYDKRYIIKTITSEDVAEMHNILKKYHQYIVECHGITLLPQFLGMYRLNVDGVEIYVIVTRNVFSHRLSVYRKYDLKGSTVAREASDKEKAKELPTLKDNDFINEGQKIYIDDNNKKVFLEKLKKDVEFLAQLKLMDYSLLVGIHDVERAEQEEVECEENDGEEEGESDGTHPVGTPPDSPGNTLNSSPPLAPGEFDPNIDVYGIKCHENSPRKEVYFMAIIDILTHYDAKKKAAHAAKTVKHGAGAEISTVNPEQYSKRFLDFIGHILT
#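 qHTS, 1536-well: enzyme/substrate mix, compound by pin tool, 5 microM ATP final; RT 60 min; ADP-Glo reagents 1 (45 min) then 2 (30 min); luminescence.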
# Starred values were filed as active, the others as inactive; ? = inconclusive; nt = no result given; [ ] = dose if it differs, or a comment. Unless noted, the call rests on the fitted dose curve; in most records, active means well fitted inhibition curve with a large enough effect; inconclusive means small, poorly fitted or top-dose-only effect; inactive means no such curve, though single readings can be large or run the other way.
SMILES,G9a block,HP1b binding inh,JMJD2A Tudor inh,L3MBTL1 inh,BAZ2B inh,PI5P4K alpha inh
Cc1[nH]cnc1CSCCN,?,-6%,1µM*,32%,?,-5
COC(=O)c1ccc(CSc2nnc(NCc3ccccc3)s2)o1,50µM*,45%,0%,-1%,2%,8
Cc1ccccc1N/N=C1\CCCNC1=O,?,-17%,?,-12%,-33%,-6
Cc1cc(C)nc(SSc2nc(C)cc(C)n2)n1,0.4µM*,35%,10µM*,-4%,4%,?
BrC(/C=N/N1CCN(Cc2ccccc2)CC1)=C/c1ccccc1,?,-18%,40µM*,-27%,?,5
COCc1cc(CN2CCN(C)CC2)c(O)c2ncccc12,-126%,21%,7.9µM*,nt,1.1µM*,2
Cc1ccc(C)c(NC(=O)C2CCCN(c3nc4ccccc4s3)C2)c1 (stereo unspecified),2%[59 µM],20%,-15%,nt,-3%,nt
Cc1cc(C)c2c(c1)NC(C(=O)O)C1CC=CC21 (stereo unspecified),nt,20µM*,13µM*,5µM*,11µM*,-79*
Cc1ccc(NC(=S)c2ccncc2)c(C)c1,79µM*,52%,0%,nt,?,6
Cc1ccc(N2C(=O)CS(=O)(=O)C23C(=O)N(Cc2cccc(F)c2)c2ccccc23)cc1Cl (stereo unspecified),-43%[59 µM],24%,-18%,nt,-3%,nt
O=C(NNC(=O)c1ccco1)c1ccccc1,0%[59 µM],47%,-8%,-3%,-2%,-4
Cc1ccc(C(=O)NC(=S)N2CCN(C(=O)OC(C)(C)C)CC2)cc1Br,24%,24%,-12%,-13%,-11%,2
Cc1cc(N/N=C/c2ccc(N(C)C)cc2)nc(NCc2ccccc2)n1,-4%,-10%,?,?,13µM*,-7
Cc1csc(NC(=O)C2CCCC2)n1,40µM*,48%,-16%,nt,0%,2
O=C1/C(=C/N(C(=O)c2ccco2)c2ccc(Br)cc2)Sc2ccccc21,45µM*,?,56µM*,-9%,?,-13
C=CCSC1=N/C(=C\C=C\c2ccco2)C(=O)S1,7.1µM*,40µM*,45µM*,2.8µM*,10µM*,-63*
CCCc1cc(=O)[nH]c2nnc(SCC(=O)Nc3ccc(C(C)=O)cc3)n12,-24%[0.501 µM],55%,-19%,-1%,-23%,6
Cc1cccc(-n2cnc3cc([N+](=O)[O-])ccc32)c1,11µM*,-24%,-21%,-7%,?,-20
CCOc1cc(-c2n[nH]c(=S)n2Cc2ccccc2)ccc1OC(F)F,?,13%,-30%,-9%,-10%,1
Cc1[nH]c2ccc(C(=O)N3CCCCC3)cc2c1C,-6%,16%,-26%,nt,-8%,-4
CCOc1ccccc1NC(=O)c1c(NC(=O)c2ccccc2C)sc2c1CCC(C)C2 (stereo unspecified),14µM*,15%,-12%,nt,4%,nt
COc1cc(C2c3cc4c(cc3OC(N3CCCCC3)C2C)OCO4)cc(OC)c1O (stereo unspecified),nt,18%,-14%,nt,nt,16
CCCn1c(N2CCN(C(=O)Nc3ccc(Cl)cc3)CC2)nc2ccccc21,12%,21%,100µM*,2%,7%,6
COc1cc(/C=N/NC(=O)c2ccc(-n3cccc3)cc2)ccc1O,79µM*,-34%,?,-8%,?,?
CCOC(=O)C1CCCN(CC(=O)Nc2cccc(C(C)=O)c2)C1 (stereo unspecified),18µM*,?,22µM*,-1%,50µM*,2
SMILES,G9a block,HP1b binding inh,JMJD2A Tudor inh,L3MBTL1 inh,BAZ2B inh,PI5P4K alpha inh
O=[N+]([O-])c1ccccc1OCCCN1CCc2ccccc2C1,?,34%,-20%,-2%,-35%,0
O=c1cc(CN2CCCc3ccccc32)nc2sccn12,?,21%,-22%,3%,-14%,2
Cc1cc(C(=O)Nc2sc3c(c2C#N)CCC(C)C3)no1 (stereo unspecified),19%[59 µM],39%,-12%,-1%[11.4 µM],0%,nt
CNc1nc2c(c(=O)n(C)c(=O)n2C)n1Cc1ccccc1,23%[59 µM],44%,-23%,5%,0%,-4
CC1CC(C)CN(CCCOc2ccccc2[N+](=O)[O-])C1 (stereo unspecified),14µM*,?,32µM*,-11%,-30%,-7
O=C(Nc1nc2ccccc2s1)C1CCN(S(=O)(=O)c2cc([N+](=O)[O-])ccc2Cl)CC1,?,-20%,?,nt,28µM*,?
CC(=O)Nc1sc(NC(=O)c2ccccc2)nc1-c1cccs1,5%,27%,-9%,-3%,10%,nt
COc1ccc(CCN2C(=O)C(O)=C(C(C)=O)C2c2ccccc2OC)cc1OC (stereo unspecified),5%[12.7 µM],3%,?,nt,-39%,nt
O=C(CSc1ncc(CO)n1Cc1ccccc1)Nc1ccc(C(F)(F)F)cc1,-39%[59 µM],-1%[57 µM],?,nt,?,nt
Cn1c(/C(C#N)=C/c2cccc(O)c2)nc2ccccc21,-24%,?,22µM*,-8%,-19%,8
CCOc1ccc(NC(=O)CSc2nc3ccsc3c(=O)n2C(C)CC)cc1 (stereo unspecified),8%[59 µM],46%,3%,nt,2%,nt
Fc1ccc(-c2n[nH]c(=S)n2/N=C/c2c[nH]c3ccccc23)cc1,1.8µM*,20%,?,8%,8%,10
CC(=O)[C@@H]1[C@@H]2C(=O)N(C3CCCCC3)C(=O)[C@@H]2C2c3ccccc3C=CN21 (stereo partly specified),-41%[0.501 µM],nt,nt,4%,?,nt
CCOc1ccc(NC(=O)CSc2nnc3scc(-c4ccc(Cl)cc4)n23)cc1,1%[59 µM],27%,-8%,nt,-3%,nt
CCOc1ccccc1CNC(=O)c1[nH]c2ccccc2c1Sc1ccccc1,-34%[59 µM],-3%,-28%,nt,-26%,nt
CC(NCc1cccs1)C(=O)NC1CCCCC1 (stereo unspecified),?,?,20µM*,-5%,40µM*,-3
CCC1CN(C(=O)Nc2cccc(OC)c2)c2ccccc2O1 (stereo unspecified),-49%[59 µM],24%,?,nt,-24%,nt
COc1cc([N+](=O)[O-])ccc1N=Nc1c(N)[nH]n(-c2ccccc2)c1=O,50µM*,-26%,-23%[11.4 µM],-14%,?,?

# From PubChem
